Test results: PubChem BioAssay
Activity calls are given as the source filed them.

Tests used:
[1] = optical density shifts of acrAB sulA E. coli – strain DRC41, OD650, 48 h, E. coli filamentation inducer project, primary screen (AID 1152); conditions: higher = more signal, called active from +8 up or from −8 down;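 also: E. coli MC1000 strain DRC41 lacking acrAB efflux pump and sulA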
[2] = probe aLefty1 binding on compound microarray – biochemical, small-molecule microarray, 635/667 nm fluorescence, primary screen (AID 1153); conditions: higher = more signal;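 also: score merges spot fluorescence with signal-to-noise ratio from the scanned slide images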
[3] = plasmodial surface anion channel blockers, osmotic lysis – cell-based, P. falciparum Indochina, OD700, 1 h, primary screen (AID 1154); conditions: P. falciparum Indochina infected RBC osmotic lysis, higher = more signal, called active from +8 up or from −8 down
[4] = plasmodial surface anion channel blockers, osmotic lysis – cell-based, P. falciparum Indochina, OD700, 2 h, primary screen (AID 1155);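 also: lysis reports solute entry through the parasite surface anion channel PSAC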; conditions: P. falciparum Indochina infected erythrocytes, higher = more signal, called active from +8 up or from −8 down
[5] = changes in parasitized red cell lysis, either direction – P. falciparum Indochina, OD700, 3 h, PSAC antagonist project, primary screen (AID 1156); conditions: P. falciparum-infected erythrocytes, osmotic lysis, higher = more signal, called active from +8 up or from −8 down
[6] = plasmodial surface anion channel blockers, osmotic lysis – cell-based, P. falciparum Indochina, OD700, 18 h, primary screen (AID 1157); conditions: P. falciparum Indochina infected erythrocytes, osmotic lysis OD700, 18 h; higher = more signal, called active from +8 up or from −8 down
[7] = S6 kinase pathway phospho-S6 level changes – cell-based, A549, cytoblot, luminescence, serum-stimulated, primary screen (AID 1158); conditions: 5 h, higher = more signal;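 also: serum-stimulated A549 lung adenocarcinoma cells; signal is phosphorylated S6 detected by cytoblot immunostaining with HRP secondary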
[8] = target: NADPH oxidase 2 (Homo sapiens) (UniProt P04839); test: compounds shifting NOX2 Amplex Red fluorescence – cell-based, HEK293-NOX2, PMA-stimulated, NOX inhibitor project, primary screen (AID 1159); conditions: 45 min, higher = more signal, called active from +8 up or from −8 down; also: test concentration not given here
[9] = target: NADPH oxidase 4 (Homo sapiens) (UniProt Q9NPH5); test: compounds shifting NOX4 Amplex Red fluorescence – cell-based, HEK293-NOX4, tetracycline-induced, NOX inhibitor project, primary screen (AID 1160); conditions: HEK293-NOX4, Amplex Red H2O2 fluorescence, 45 min; higher = more signal, called active from +8 up or from −8 down
[10] = target: NADPH oxidase 5 (Homo sapiens) (UniProt Q96PH1); test: compounds shifting NOX5 Amplex Red fluorescence – cell-based, HEK293-NOX5, NOX inhibitor project, primary screen (AID 1161); conditions: HEK293-NOX5, ionomycin, 45 min, higher = more signal
Sequence of NADPH oxidase 5 (Homo sapiens) (Q96PH1 whole entry, looked up): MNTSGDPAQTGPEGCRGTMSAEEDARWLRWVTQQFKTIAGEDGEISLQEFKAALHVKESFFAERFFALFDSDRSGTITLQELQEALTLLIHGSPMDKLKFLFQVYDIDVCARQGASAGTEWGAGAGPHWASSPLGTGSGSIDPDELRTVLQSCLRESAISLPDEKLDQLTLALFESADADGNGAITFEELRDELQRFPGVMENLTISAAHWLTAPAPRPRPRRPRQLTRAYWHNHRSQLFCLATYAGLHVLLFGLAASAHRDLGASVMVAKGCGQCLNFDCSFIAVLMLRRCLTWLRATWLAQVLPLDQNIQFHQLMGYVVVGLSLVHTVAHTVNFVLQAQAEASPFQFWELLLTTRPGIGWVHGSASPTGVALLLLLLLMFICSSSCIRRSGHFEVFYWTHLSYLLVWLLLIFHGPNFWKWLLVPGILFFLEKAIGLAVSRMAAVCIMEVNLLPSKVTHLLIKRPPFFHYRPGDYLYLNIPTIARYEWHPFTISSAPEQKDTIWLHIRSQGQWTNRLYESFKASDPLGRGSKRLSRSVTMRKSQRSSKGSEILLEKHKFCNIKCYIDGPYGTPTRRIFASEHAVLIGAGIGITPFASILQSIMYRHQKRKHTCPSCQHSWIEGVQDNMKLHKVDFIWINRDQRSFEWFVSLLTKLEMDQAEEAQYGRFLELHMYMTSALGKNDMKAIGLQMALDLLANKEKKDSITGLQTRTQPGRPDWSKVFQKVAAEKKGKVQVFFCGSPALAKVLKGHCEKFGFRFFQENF

Sequence of NADPH oxidase 4 (Homo sapiens) (Q9NPH5 whole entry, looked up): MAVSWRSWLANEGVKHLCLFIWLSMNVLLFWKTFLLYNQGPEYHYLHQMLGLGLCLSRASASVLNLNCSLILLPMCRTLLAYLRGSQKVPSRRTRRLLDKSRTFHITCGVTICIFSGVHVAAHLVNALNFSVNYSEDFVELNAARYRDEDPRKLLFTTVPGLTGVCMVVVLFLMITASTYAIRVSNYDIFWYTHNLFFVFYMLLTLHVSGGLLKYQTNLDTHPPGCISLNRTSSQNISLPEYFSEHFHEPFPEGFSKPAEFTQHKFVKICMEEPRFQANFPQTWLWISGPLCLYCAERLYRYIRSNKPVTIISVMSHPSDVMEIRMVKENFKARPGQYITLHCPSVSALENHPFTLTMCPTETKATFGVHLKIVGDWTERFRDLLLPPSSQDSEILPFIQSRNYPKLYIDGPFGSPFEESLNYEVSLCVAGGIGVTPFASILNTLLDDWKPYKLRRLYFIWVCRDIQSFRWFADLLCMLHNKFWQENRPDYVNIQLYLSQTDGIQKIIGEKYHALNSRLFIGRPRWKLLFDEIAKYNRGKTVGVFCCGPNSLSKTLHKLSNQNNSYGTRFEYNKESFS
Sequence of NADPH oxidase 2 (Homo sapiens) (P04839 whole entry, looked up): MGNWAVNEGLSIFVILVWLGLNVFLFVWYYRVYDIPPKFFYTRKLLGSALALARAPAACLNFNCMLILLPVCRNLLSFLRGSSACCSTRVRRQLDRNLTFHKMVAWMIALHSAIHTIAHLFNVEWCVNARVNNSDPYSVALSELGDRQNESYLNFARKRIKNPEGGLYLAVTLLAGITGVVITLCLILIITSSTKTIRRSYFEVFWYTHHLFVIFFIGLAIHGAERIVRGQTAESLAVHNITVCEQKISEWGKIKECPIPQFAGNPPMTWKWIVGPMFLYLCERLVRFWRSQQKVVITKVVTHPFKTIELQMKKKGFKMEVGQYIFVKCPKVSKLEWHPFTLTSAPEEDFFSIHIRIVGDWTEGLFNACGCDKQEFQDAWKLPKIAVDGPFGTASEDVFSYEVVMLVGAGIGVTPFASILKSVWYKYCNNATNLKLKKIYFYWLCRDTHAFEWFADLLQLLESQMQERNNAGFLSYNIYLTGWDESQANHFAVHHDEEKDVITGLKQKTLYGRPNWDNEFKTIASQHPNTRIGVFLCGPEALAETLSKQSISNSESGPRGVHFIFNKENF

Row | SMILES | z-score [1] | composite z-score [2] | z-score [3] | z-score [4] | z-score [5] | z-score [6] | z-score [7] | z-score [8] | z-score [9] | z-score [10]
1 | COC(=O)[C@@]1(Cc2ccc(F)cc2)[C@H]2c3cc(C(=O)N4CCCC4)n(CCc4c[nH]c5ccccc45)c3C[C@H]2CN1C(=O)c1ccccc1 | -2.35 (inactive) | 1.04 | 2.02 (inactive) | 0.946 (inactive) | 0.805 (inactive) | 1.06 (inactive) | -0.142 | 0.515 (inactive) | 0.988 (inactive) | 1.9
2 | CCCC[C@@H](O)C1=C(COc2ccccc2)C[C@H]2C(=O)N(Cc3ccccc3)C(=O)[C@H]2[C@H]1CO | 0.232 (inactive) | -0.0564 | 13.9 (active) | 1.59 (inactive) | -1.11 (inactive) | 0.967 (inactive) | -0.326 | -0.77 (inactive) | -0.286 (inactive) | -0.695
3 | [N-]=[N+]=Nc1ccccc1C[C@]1(C(=O)NCC(O)CO)COC(c2ccc(OCCCO)cc2)=N1 (stereo not given in full) | 0.759 (inactive) | 0.0512 | 22.8 (active) | 4.35 (inactive) | 3.57 (inactive) | 1.06 (inactive) | 0.575 | 1.52 (inactive) | 0.179 (inactive) | -1.13
4 | COc1ccc([Si](C)(C)[C@@H]2[C@@H](CC(=O)N3Cc4ccccc4C[C@H]3CO)O[C@]3(C(=O)N(Cc4ccc(N5C(=O)c6cccc7cccc5c67)cc4)c4ccccc43)[C@H]2C)cc1 | -0.967 (inactive) | 0.0391 | 3.62 (inactive) | 1.49 (inactive) | -0.149 (inactive) | 0.694 (inactive) | -0.297 | 0.878 (inactive) | 0.929 (inactive) | 2.03
5 | O=C1OCCC/C=C\[C@H]2OC34C=CCN(c5ccc6ccccc6c5)C(=O)[C@H]3N(CCO)C(=O)[C@@H]4C12 (stereo not given in full) | -0.067 (inactive) | 0.0313 | 2.17 (inactive) | 0.476 (inactive) | 0.217 (inactive) | 0.532 (inactive) | 0.235 | 0.356 (inactive) | -0.419 (inactive) | 1.81
6 | CC[C@@H]1C=C(C(=O)O)[C@H](c2ccccc2)N1S(=O)(=O)c1ccc(C)cc1 | -1.24 (inactive) | -0.0984 | 1 (inactive) | 0.72 (inactive) | -0.393 (inactive) | 0.512 (inactive) | -0.265 | 0.848 (inactive) | -0.114 (inactive) | -0.978
